Source: PubChem BioAssay (several laboratories)
Mot1-301 SUMO: yeast Mot1-301 growth rescue at high temperature, primary screen, SUMOylation pathway inhibitor project, S. cerevisiae, ATP luminescence, 38.5C; S. cerevisiae Mot1-301 growth rescue; percent above DMSO median, 100 means doubled; growth rescue, % at 18.8 µM; 320,000 compounds, 1% hits; AID 2716, 2010;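 active means every valid replicate shows activation above 250% relative to neutral control wells; inactive means the rest, any valid replicate at or below 250%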;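 further: OY570 slx delta 5 strain wells were the positive control but not used for scaling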
Efflux pump inh: inhibitors of Candida efflux pumps in yeast, primary screen, S. cerevisiae, Nile Red, multiplex; 330,000 compounds, 0.44% hits; inhibition, % at 10 µM; S. cerevisiae Candida pump triplex; AID 485275, 2010;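 active means plate passing quality check with inhibition over a set limit, or well fluorescence over plate mean plus 4 SD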;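 further: Nile Red retained in pooled yeast measured as flow cytometry median fluorescence; 0% = buffer negative control and 100% = Enniatin B positive control; higher means more Nile Red kept so more efflux inhibition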
A1 inh: caspase 3/7 activation in MEF A1-2A-BIM cells, primary screen, A1 inhibitor project, cell-based, luminescence, HTS; Caspase-Glo 3/7 luminescence, 3 h; percent of clofoctol response, vehicle zero; caspase activation, % (concentration not given with the values); 330,000 compounds, 0.066% hits;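 active means over half of replicate activation scores above 10%, or exactly half above 10 with the replicate mean above 10; inconclusive means replicate mean below 10 yet half the replicates above 10; inactive means over half of replicates below 10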
ALR inh: inhibitors of human ALR sulfhydryl oxidase, primary screen, biochemical, H2O2 detection, HRP-luminol luminescence, single point; purified ALR, DTT oxidation; FAD-linked sulfhydryl oxidase ALR (Homo sapiens), P55789; inhibition, % (test concentration not listed); 290,000 compounds, 3.8% hits;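 active means mean replicate inhibition above about 79%, with every replicate also reaching it, limit read from the data; inconclusive means only one of the two criteria met; inactive means mean below limit and not every replicate reaching it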
VLA-4 inh: inhibition in human VLA-4 binding assay, primary screen, VLA-4 allosteric modulator project, MLPCN library, flow cytometry, VLA-4 expressing cells. Integrin alpha-4 (Homo sapiens), P13612. ligand binding flow cytometry. inhibition, % (about 7 µM as worked out from the volumes in the protocol). 330,000 compounds, 0.2% hits; in the data active means inhibition above about 50%
AHR act: AHR activators, primary screen, cell-based, luminescence, luciferase reporter, human. AID 2796, 2010. 320,000 compounds, 2.5% hits. AHR-responsive luciferase reporter cells. activation, % at 5 µM; in the data active means activation above about 47%;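 further: 0% = vehicle wells and 100% = reference agonist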
Target sequence (P35869 whole entry, looked up): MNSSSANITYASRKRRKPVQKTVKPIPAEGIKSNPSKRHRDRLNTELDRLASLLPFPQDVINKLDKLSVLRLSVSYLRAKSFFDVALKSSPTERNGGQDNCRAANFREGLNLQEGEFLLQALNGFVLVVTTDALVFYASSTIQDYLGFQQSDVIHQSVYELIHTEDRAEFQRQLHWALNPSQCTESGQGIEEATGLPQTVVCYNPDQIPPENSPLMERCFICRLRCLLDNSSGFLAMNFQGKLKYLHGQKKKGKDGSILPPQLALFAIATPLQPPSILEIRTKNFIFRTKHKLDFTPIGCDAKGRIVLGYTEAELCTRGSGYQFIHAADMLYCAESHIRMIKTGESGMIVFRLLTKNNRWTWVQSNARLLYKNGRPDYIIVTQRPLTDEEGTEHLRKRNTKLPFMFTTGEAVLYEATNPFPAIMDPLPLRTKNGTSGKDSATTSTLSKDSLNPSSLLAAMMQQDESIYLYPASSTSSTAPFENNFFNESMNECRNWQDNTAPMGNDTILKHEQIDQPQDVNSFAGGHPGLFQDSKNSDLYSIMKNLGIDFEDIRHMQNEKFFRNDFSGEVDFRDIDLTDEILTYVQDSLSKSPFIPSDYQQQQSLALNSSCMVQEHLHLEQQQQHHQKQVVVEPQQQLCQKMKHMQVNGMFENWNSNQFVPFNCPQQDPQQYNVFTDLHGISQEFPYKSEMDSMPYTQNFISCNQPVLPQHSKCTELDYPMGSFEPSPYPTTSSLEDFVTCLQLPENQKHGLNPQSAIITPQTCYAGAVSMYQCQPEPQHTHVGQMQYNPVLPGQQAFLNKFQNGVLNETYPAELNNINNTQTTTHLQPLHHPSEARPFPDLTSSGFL
Starred values were filed as active, the others as inactive; ? = inconclusive; . = no result given. A selection: hits, their analogues and other compounds. The true share with any hit is near 7.2%.

SMILES | Mot1-301 SUMO | Efflux pump inh | A1 inh | ALR inh | VLA-4 inh | AHR act
Oc1ccc(Nc2nc(-c3cccnc3)cs2)cc1 | -1.4 | 0.1 | -3.4 | 10.2 | -3.3 | 73.7*
COc1ccc(Nc2ncnc3sccc23)cc1OC | 5.6 | -0.2 | -1.0 | -140.5 | -6.7 | 64.3*
COc1ccc(/C=C/C(=O)Nc2ccccc2C(=O)O)cc1 | -12.7 | -0.2 | -8.3 | 7.6 | 6.9 | -0.3
N#CCCN(C(=O)COC(=O)COc1ccccc1Cc1ccccc1)c1ccccc1 | -2.3 | 0.6 | -0.2 | . | -1.2 | 0.0
CC(=C\c1ccccc1)/C=C1/SC(=S)N(CCC(=O)Nc2ccccn2)C1=O | -0.4 | 0.7* | -0.9 | -2.2 | -8.1 | -1.9
Oc1ccc(C2C(c3ccccc3)=NN=C(c3ccc(Cl)cc3)N2O)c(O)c1 (stereo not given) | -2.9 | -15.0 | -0.5 | 6.0 | -41.6 | 47.7*
COc1cc(NS(C)(=O)=O)ccc1Nc1c2ccccc2nc2ccccc12 | 12.4 | -0.1 | 1.8 | 98.6* | -8.5 | 8.1
COc1ccccc1CCNC(=O)c1ccc(NC(=O)CC2SC(N3CCCC3)=NC2=O)cc1 (stereo not given) | -1.7 | -0.1 | 1.1 | -2.5 | 0.8 | 2.9
Cc1ccc(-c2nnc(Nc3ccc4c(c3)OCO4)c3ccccc23)cc1S(=O)(=O)NC(C)C | 300.8 | -0.5 | -1.3 | -1.2 | 7.8 | 44.5
O=C(/C=C/c1ccco1)Nc1ccccc1N1CCCC1 | 1.7 | 0.0 | 0.4 | 98.9* | -68.2 | 72.5*
Cc1c(Br)cnn1C(C)C(=O)N1CCN(c2ccc(F)cc2)CC1 (stereo not given) | -12.7 | 0.4 | 0.3 | 94.0* | 13.1 | 0.0
COc1cc(/C=N/NS(=O)(=O)c2ccc(C)cc2)ccc1OCc1cccc(C(=O)O)c1 | 733.0* | -0.3 | -5.9 | 19.0 | -0.6 | -1.2
CCOc1ccc(NC(=O)c2c(OC)cccc2OC)cc1 | 10.6 | 0.1 | -0.6 | -2.5 | 4.1 | 50.8*
COc1ccc(NC(=O)c2oc3ccccc3c2NC(=O)C2CC2)cc1OC | -0.5 | 0.7 | 0.1 | -30.9 | -5.7 | 11.9
CCc1ccc(CNc2ccc(N3CCN(C(C)=O)CC3)cc2)cc1 | -13.4 | -0.1 | -0.8 | 98.9* | -2.0 | 5.6
CC(OC(=O)CCCCCN=C1NS(=O)(=O)c2ccccc21)C(=O)Nc1cc(Cl)cc(Cl)c1 (stereo not given) | 18.6 | 0.0 | 0.8 | 2.2 | 8.7 | 0.3
CC(C)(C)OC(=O)C[C@H]1C/C=C\C[C@@H](CC(=O)N(CCO)Cc2ccccc2)C(=O)N[C@@H](Cc2ccccc2)COC1=O | -1.3 | -0.1 | 0.2 | 4.5 | 11.6 | 1.4
Cc1ccc2c(c1)Oc1ccc(NC(=O)CCl)cc1C(=O)N2 | 5.8 | -0.1 | 1.1 | 93.3* | 3.4 | 19.6
Nc1nnc(-c2cccc(F)c2)s1 | -0.2 | -0.1 | 0.2 | -7.7 | 3.2 | 3.5
CN(C)S(=O)(=O)Oc1ccsc1C(=O)Nc1cccc(Cl)c1 | -27.2 | 0.1 | -0.3 | -0.1 | 1.9 | 22.1
CCOc1ccc(NC(=O)CN(C)C(=O)C2COc3ccccc3O2)cc1OCC (stereo not given) | -13.9 | 0.2 | 1.9 | -3.7 | 11.1 | 2.5
C#CC(=O)N(c1ccc(OC)c(OC)c1)C(C(=O)NC1CCCC1)c1cccs1 (stereo not given) | 33.4 | 0.3 | 2.6 | -0.2 | 42.1 | -9.1
CCC(=O)N1CCC2(CC1)Oc1ccc(F)cc1C(=O)C21CC(c2cccnc2)=NO1 (stereo not given) | 172.5 | -0.1 | 0.1 | -2.6 | 0.2 | -1.1
Cc1cccc(C(=O)N/C(=C\c2ccco2)C(=O)N2CCCC2)c1 | -18.9 | -0.1 | 0.0 | 94.9* | -110.6 | -0.5
CCOC(=O)c1cc2c(ccn2C)n1Cc1ccc(Cl)cc1 | 7.5 | 0.1 | -0.9 | . | 3.8 | 0.4
SMILES | Mot1-301 SUMO | Efflux pump inh | A1 inh | ALR inh | VLA-4 inh | AHR act
Brc1ccc(Nc2nc(-c3cccnc3)cs2)cc1 | . | 0.0 | -0.7 | 40.0 | -5.4 | 40.8
Cc1ccc(-n2ncc3c(NCCCn4ccnc4)ncnc32)c(C)c1 | -7.2 | 0.0 | 0.2 | 1.7 | 15.1 | 31.7
Cn1c(/C(C#N)=C/Nc2ccccn2)nc2ccccc21 | 59.4 | -0.2 | 0.9 | -0.5 | -7.8 | 118.5*
Nc1ccc(-c2ccc(N)c(C(=O)O)c2)cc1C(=O)O | -37.3 | 0.0 | -0.5 | 82.8* | -12.9 | 0.2
O=C(COc1cc(Cl)c(Cl)cc1Cl)NC(=O)Nc1ccc2c(c1)OCCO2 | 13.3 | -0.1 | -0.3 | -10.6 | -0.7 | 4.6
Cc1cc(=O)[nH]c(N/N=C/c2ccc(N(C)C)cc2)n1 | 65.4 | 0.0 | -0.3 | 98.9* | 6.3 | 12.6
Cc1c(NC(=O)C(C)OC(=O)c2cccc(S(=O)(=O)N3CCOCC3)c2)c(=O)n(-c2ccccc2)n1C (stereo not given) | 8.5 | 0.2 | 0.2 | 1.8 | 3.0 | 0.7
CC(=O)Nc1ccc(NC(=O)Cn2nc(C(=O)Nc3ccc(C)cc3)ccc2=O)cc1 | -12.4 | 0.0 | 0.3 | -2.1 | 3.3 | 3.3
CCCN(CCC)C(=O)Cn1c2ccccc2c2nc(=O)cc(C)n21 | -21.8 | 0.0 | 0.6 | . | 20.3 | 50.5*
O=C(CSc1ccc(Cl)cc1)Nc1ccccc1N1CCN(C(=O)c2ccccc2)CC1 | . | -0.1 | -0.3 | -2.4 | -1.5 | -0.1
c1ccc(-c2nc(-c3ccco3)cs2)nc1 | 9.9 | -0.1 | -0.3 | 98.4* | -13.2 | 1.0
COc1cc(OC)c(OC)cc1C#N | 689.2* | 0.1 | 0.0 | -54.3 | 26.2 | 1.6
COc1ccc(OCCC(=O)NCC23CC4CC(CC(C4)C2)C3)cc1 | 7.5 | 0.3 | 1.0 | -0.2 | 1.9 | 7.0
OCCN1CCN(CC/C=C2/c3ccccc3CSc3ccccc32)CC1 | 80.1 | 0.1 | 1.1 | -6.1 | -1.7 | -1.0
Cc1ccc([N+](=O)[O-])cc1S(=O)(=O)Nc1ccc(N2CCOCC2)cc1 | -31.7 | 0.3 | -0.1 | 98.5* | 6.1 | 3.5
Clc1ccc(-c2ccnc(-n3cccc3)n2)s1 | 1.9 | -0.2 | -0.6 | 0.5 | 7.5 | 53.1*
COc1ccc(C(=O)NCc2nnc(SCC(=O)c3ccc(F)cc3)n2C)cc1OC | -11.4 | 0.0 | 0.3 | 93.7* | 1.5 | -2.9
O=[N+]([O-])c1ccc(N/N=C/c2ccc[nH]2)cc1 | 116.6 | 0.1 | 0.2 | 71.5 | -147.7 | 60.8*
Nc1cccc(NC(=O)c2ccco2)c1 | -5.4 | -0.1 | -2.9 | 98.9* | -1.6 | 2.7
Cc1nn(C)c(C)c1CCC(=O)N1CCCC(N2CCN(c3ccc(F)cc3)CC2)C1 (stereo not given) | -3.2 | -0.1 | 1.1 | 34.4 | -2.1 | -2.7
